Data as given in PubChem BioAssay (EPA / NIEHS).
Inconclusive results are not listed. Activity calls are given as the source filed them. How the source made its calls: active means hit-call score of the fitted dose curve at least 0.9, where 1 is the maximum; inconclusive means response in the unintended direction; inactive means score below 0.9.

How the values were obtained:
[1] = TOX21_p53_BLA_p2_viability: Viability Assessment in the Tox21 HCT-116 p53 Agonism Beta-lactamase Assay, Phase 2 (AID 2283591);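 further: compound exposure lasted 16 h at 37 °C; actives lower the ATP signal meaning cytotoxicity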
Summary of the method: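 HCT116 p53-bla cells, 4000/well, dosed after 5 h plating (217-fold dilution of DMSO stocks) and incubated 16 h at 37C. Viability taken as cellular ATP by CellTiter-Glo luminescence after 30 min RT; signal loss marks cytotoxicity.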

[2] = molecular target: Cellular tumor antigen p53 (Homo sapiens) (UniProt P04637); experiment: TOX21_p53_BLA_p2_ratio: Tox21 HCT-116 p53 Agonism Beta-lactamase Assay, Ratio, Phase 2 (AID 2283592)
Chain of Cellular tumor antigen p53 (Homo sapiens) (P04637 whole entry, looked up): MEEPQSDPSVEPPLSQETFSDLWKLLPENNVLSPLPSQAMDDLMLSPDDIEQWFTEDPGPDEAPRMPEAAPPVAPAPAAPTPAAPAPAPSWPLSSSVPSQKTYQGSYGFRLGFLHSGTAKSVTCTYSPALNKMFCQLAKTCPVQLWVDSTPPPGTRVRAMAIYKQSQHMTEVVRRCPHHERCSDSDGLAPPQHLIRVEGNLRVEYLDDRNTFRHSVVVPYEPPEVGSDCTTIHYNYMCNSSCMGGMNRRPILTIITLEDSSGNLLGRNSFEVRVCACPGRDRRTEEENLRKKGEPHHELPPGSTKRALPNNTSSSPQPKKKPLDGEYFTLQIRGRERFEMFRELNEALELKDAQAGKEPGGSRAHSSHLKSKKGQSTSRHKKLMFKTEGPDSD
Summary of the method: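 HCT116 p53-bla; 4000 cells/well; 5 h pre-incubation; cpd in DMSO, 217-fold dilution; 16 h 37C/5% CO2; CCF4-AM 2 h RT; Ex 405, Em 460/530 ratio; DMSO = baseline; positive fitting direction.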

[3] = TOX21_p53_BLA_p3_viability: Viability Assessment in the Tox21 HCT-116 p53 Agonism Beta-lactamase Assay, Phase 3 (AID 2283593);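 further: cells exposed to compound for 16 h before reading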
Summary of the method: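 HCT116 cells, 4000/well, dosed 5 h after plating by pin transfer (217-fold dilution from DMSO stock) and incubated 16 h at 37C, 5% CO2. Viability read as ATP luminescence with CellTiter-Glo after 30 min at room temperature.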

[4] = molecular target: Cellular tumor antigen p53 (Homo sapiens) (UniProt P04637); experiment: TOX21_p53_BLA_p3_ratio: Tox21 HCT-116 p53 Agonism Beta-lactamase Assay, Ratio, Phase 3 (AID 2283596)
Summary of the method: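 HCT116 p53-bla cells (4000/well) given compound in DMSO (217-fold dilution) after 5 h, incubated 16 h at 37C. CCF4-AM substrate 2 h at room temperature; 460/530 nm emission ratio, gain fitted against DMSO.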

[5] = TOX21_p53_BLA_p4_viability: Viability Assessment in the Tox21 HCT-116 p53 Agonism Beta-lactamase Assay, Phase 4 (AID 2283597);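 further: hits lower the luminescence signal meaning cytotoxicity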
Summary of the method: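 Cells plated, 5 h pre-incubation; DMSO compounds pinned (217-fold dilution); 16 h, 37C/5% CO2; CCF4-AM 2 h RT; CellTiter-Glo 30 min RT; luminescence read.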

[6] = molecular target: Cellular tumor antigen p53 (Homo sapiens) (UniProt P04637); experiment: TOX21_p53_BLA_p5_ratio: Tox21 HCT-116 p53 Agonism Beta-lactamase Assay, Ratio, Phase 5 (AID 2283599)
Summary of the method: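 HCT-116 p53-bla cells (4000/well) plated 5 h, dosed with compound (217-fold DMSO dilution) for 16 h at 37 C; CCF4-AM substrate 2 h at room temperature. Activity is the 460/530 nm emission ratio (405 nm excitation), fitted in gain-of-signal direction versus DMSO.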

[7] = TOX21_p53_BLA_p5_viability: Viability Assessment in the Tox21 HCT-116 p53 Agonism Beta-lactamase Assay, Phase 5 (AID 2283600)
Summary of the method: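 4000 cells/well; 5 h pre-incubation; DMSO compounds pin-transferred, 217-fold dilution; 16 h, 37C/5% CO2; CCF4-AM 2 h RT; CellTiter-Glo 30 min RT; luminescence.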

[8] = molecular target: Cellular tumor antigen p53 (Homo sapiens) (UniProt P04637); experiment: TOX21_p53_BLA_p4_ratio: Tox21 HCT-116 p53 Agonism Beta-lactamase Assay, Ratio, Phase 4 (AID 2283601)
Summary of the method: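 HCT-116 p53 beta-lactamase reporter cells (4000/well) preincubated 5 h, then compound (217-fold dilution of DMSO stock) for 16 h at 37C. CCF4-AM substrate added 2 h at room temperature; 460/530 nm emission ratio fitted upward versus DMSO.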

Compound	outcome [1]	AC50 [2]	outcome [3]	AC50 [4]	outcome [5]	AC50 [6]	outcome [7]	AC50 [8]	outcome [2]	outcome [4]	outcome [6]	outcome [8]	AC50 [5]	AC50 [1]	AC50 [3]	AC50 [7]
COc1cc2c(N3CCN(C(=O)Nc4ccc(OC(C)C)cc4)CC3)ncnc2cc1OCCCN1CCCCC1	inactive	35.5 µM (active)	inactive	36.9 µM (active)	inactive	34.7 µM (active)	inactive	25.2 µM (active)	–	–	–	–	–	–	–	–
Cc1cc2nc(N)sc2cc1C	inactive	–	inactive	–	inactive	–	inactive	–	inactive	inactive	inactive	inactive	–	–	–	–
O=C(O)c1cc(Cl)cc(Cl)c1	inactive	–	inactive	–	inactive	–	inactive	–	inactive	inactive	inactive	inactive	–	–	–	–
O=C(Nc1ccc(S(=O)(=O)N2CCOCC2)cc1)c1cc(Cl)ccc1NS(=O)(=O)c1ccc(Cl)s1	inactive	–	inactive	–	–	21.7 µM (active)	inactive	36.5 µM (active)	inactive	inactive	–	–	22 µM (active)	–	–	–
O=S(=O)(O)c1ccc(O)cc1	inactive	–	inactive	–	inactive	–	inactive	–	inactive	inactive	inactive	inactive	–	–	–	–
COc1cc2c(cc1OC)C(=O)C(CC1CCN(Cc3ccccc3)CC1)C2 (stereo not given)	inactive	–	inactive	–	inactive	–	inactive	–	inactive	inactive	inactive	inactive	–	–	–	–
C[N+]1(CC2COC(c3ccccc3)(C3CCCCC3)O2)CCCCC1 (stereo not given)	inactive	–	inactive	–	inactive	–	inactive	–	inactive	inactive	inactive	inactive	–	–	–	–
NC(=O)NS(=O)(=O)c1ccc(N)cc1	inactive	–	inactive	–	inactive	–	inactive	–	inactive	inactive	inactive	inactive	–	–	–	–
Cc1cc2c(C(C)C)c(O)c(O)c(C=O)c2c(O)c1-c1c(C)cc2c(C(C)C)c(O)c(O)c(C=O)c2c1O	–	30.1 µM (active)	–	29.9 µM (active)	–	35 µM (active)	–	33.2 µM (active)	–	–	–	–	10 µM (active)	10 µM (active)	6.89 µM (active)	10.2 µM (active)
CC(=O)NCc1c(I)c(NC(C)=O)c(I)c(C(=O)O)c1I	inactive	–	inactive	–	inactive	–	inactive	–	inactive	inactive	inactive	inactive	–	–	–	–
CCc1c2c(nc3ccc(OC(=O)N4CCC(N5CCCCC5)CC4)cc13)-c1cc3c(c(=O)n1C2)COC(=O)[C@]3(O)CC	inactive	5.56 µM (active)	inactive	5.37 µM (active)	inactive	7.41 µM (active)	inactive	11.3 µM (active)	–	–	–	–	–	–	–	–
CC(C)C[C@H](NC(=O)CNC(=O)[C@H](Cc1ccc(O)cc1)NC(=O)[C@H](CO)NC(=O)[C@H](Cc1c[nH]c2ccccc12)NC(=O)[C@H](Cc1cnc[nH]1)NC(=O)[C@@H]1CCC(=O)N1)C(=O)N[C@@H](CCCN=C(N)N)C(=O)N1CCC[C@H]1C(=O)NCC(N)=O (stereo in doubt)	inactive	–	inactive	–	inactive	–	inactive	–	inactive	inactive	inactive	inactive	–	–	–	–
O=C(O)c1cc(=O)c2c3nc4ccccc4oc-3cc(=O)c2[nH]1	inactive	–	inactive	–	inactive	–	inactive	–	inactive	inactive	inactive	inactive	–	–	–	–
CCCCNc1cc(C(=O)O)cc(S(N)(=O)=O)c1Oc1ccccc1	inactive	–	inactive	–	inactive	–	inactive	–	inactive	inactive	inactive	inactive	–	–	–	–
OCCN1CCN(CC/C=C2/c3ccccc3Sc3ccc(C(F)(F)F)cc32)CC1	inactive	–	inactive	–	–	–	inactive	–	inactive	inactive	inactive	inactive	36.3 µM (active)	–	–	–
N#CC(c1ccc(Cl)cc1)c1c(Cl)cc(-n2ncc(=O)[nH]c2=O)cc1Cl (stereo not given)	inactive	19.6 µM (active)	–	20.3 µM (active)	–	22.1 µM (active)	inactive	22.1 µM (active)	–	–	–	–	31.4 µM (active)	–	32.2 µM (active)	–
CN1C(=O)OC(C)(C)C1=O	inactive	–	inactive	–	inactive	–	inactive	–	inactive	inactive	inactive	inactive	–	–	–	–
CC1(C)S[C@@H]2[C@H](NC(=O)Cc3ccccc3)C(=O)N2[C@H]1C(=O)O (tested in a mixture with another compound)	inactive	–	inactive	–	inactive	–	inactive	–	inactive	inactive	inactive	inactive	–	–	–	–
Cc1onc(-c2c(F)cccc2Cl)c1C(=O)N[C@@H]1C(=O)N2[C@@H]1SC(C)(C)[C@@H]2C(=O)O	inactive	–	inactive	–	inactive	–	inactive	–	inactive	inactive	inactive	inactive	–	–	–	–
CNC[C@H](O)c1ccc(O)c(O)c1	inactive	–	inactive	–	inactive	–	inactive	–	inactive	inactive	inactive	inactive	–	–	–	–
Cc1c(Cl)cccc1Nc1ccccc1C(=O)O	–	19.4 µM (active)	–	21.1 µM (active)	–	21.6 µM (active)	inactive	17.7 µM (active)	–	–	–	–	10.2 µM (active)	5.79 µM (active)	23 µM (active)	–
C=CCN1C(=O)C(CC(C)C)NC1=S (stereo not given)	inactive	–	inactive	–	inactive	–	inactive	–	inactive	inactive	inactive	inactive	–	–	–	–
CCC(CC)(CC(=O)Nc1cccc(/C=C/c2nc(C3CCC3)cs2)c1)C(=O)O	inactive	–	inactive	–	inactive	–	inactive	–	inactive	inactive	inactive	inactive	–	–	–	–
Cc1ccc(S(=O)(=O)NC(=O)NC2CCCCCCC2)cc1	inactive	–	inactive	–	inactive	–	inactive	–	inactive	inactive	inactive	inactive	–	–	–	–
c1ccc2c(CC3=NCCN3)cccc2c1	inactive	–	inactive	–	inactive	–	inactive	–	inactive	inactive	inactive	inactive	–	–	–	–
